Assay results taken from PubChem BioAssay AID624172 (National Center for Advancing Translational Sciences (NCATS), 2012).
In all, about 380,000 compounds went through this assay and about 25 (0.007%) were called active. Calls follow the shape of the dose curve; as a rule, active = well fitted activation curve with a large enough effect; inconclusive = small, poorly fitted or top-dose-only effect; inactive = no such curve, though single readings can be large or run the other way. A selection follows.

What follows are compounds tested against Glucagon-like peptide 1 receptor (Homo sapiens) (UniProt P43220) (assay: qHTS of GLP-1 Receptor Agonists). Details: HEK293 GLP-1R CRE-luciferase, luminescence, 4-6 h, cells express a hypersensitive GLP-1R form; series mostly up to 45.6 µM; activation: at the top concentration.
Text: The overall goal of this project was to develop a novel assay for discovering small molecule ligands for class B1 G protein-coupled receptors (GPCRs). Very few agonists (or inverse agonists) with generally weak activity for this entire group of physiologically important receptors are known to date. To establish proof-of-principle that this critical bottleneck can be overcome with a suitable screening approach, our studies focused on the class B1 receptor for glucagon-like peptide-1 (GLP-1R), a potential therapeutic target for diabetes and neurodegenerative disease.
The assay was developed in a "mix and measure" format using a cell-based functional readout. Toward this goal, stably transfected HEK293 cell clones were established that co-express (i) a cAMP-responsive luciferase reporter gene, and (ii) GLP-1Rs that upon ligand interaction either stimulate (agonists) or inhibit (inverse agonists) luciferase activity. In different cell lines to be used for screening, expressed GLP-1Rs are specifically optimized for high sensitivity detection of either weak agonists (hypersensitive receptor) or inverse agonists (constitutively active receptor mutant). In addition, control cell lines were developed that express either the cAMP-responsive reporter gene without recombinant GLP-1Rs (enabling initial exclusion of GLP-1R independent effects of candidate probes), or the reporter gene together with wild type GLP-1Rs (for confirmation of probe activity at this receptor), or the reporter gene in combination with the constitutively active orphan receptor GPR119 (enabling initial exclusion of GLP-1R independent inhibitory effects of candidate inverse agonists).
To that end, this assay was optimized for 1536-well format and screened against the MLSMR.
NIH Molecular Libraries Probe Production Network [MLPCN]
NIH Chemical Genomics Center [NCGC]
PI Name: Martin Beinborn, Tufts Medical Center
In a white solid 1536-well plate, 6 uL of cells are dispensed in DMEM without phenol red, 10% Nu serum, and 1% pen-strep medium. The plates are then incubated for 12 hours at 37 deg C at 5% CO2 before 23 nL of compounds are added. After a 4-6 hr incubation at37 deg C and 5% CO2, 3 uL of detection reagent are added and after a 12 min incubation at RT, a luminescent read is obtained on the ViewLux.
Also: % of control where 0% means no effect.

Chain of Glucagon-like peptide 1 receptor (Homo sapiens) (P43220 whole entry, looked up): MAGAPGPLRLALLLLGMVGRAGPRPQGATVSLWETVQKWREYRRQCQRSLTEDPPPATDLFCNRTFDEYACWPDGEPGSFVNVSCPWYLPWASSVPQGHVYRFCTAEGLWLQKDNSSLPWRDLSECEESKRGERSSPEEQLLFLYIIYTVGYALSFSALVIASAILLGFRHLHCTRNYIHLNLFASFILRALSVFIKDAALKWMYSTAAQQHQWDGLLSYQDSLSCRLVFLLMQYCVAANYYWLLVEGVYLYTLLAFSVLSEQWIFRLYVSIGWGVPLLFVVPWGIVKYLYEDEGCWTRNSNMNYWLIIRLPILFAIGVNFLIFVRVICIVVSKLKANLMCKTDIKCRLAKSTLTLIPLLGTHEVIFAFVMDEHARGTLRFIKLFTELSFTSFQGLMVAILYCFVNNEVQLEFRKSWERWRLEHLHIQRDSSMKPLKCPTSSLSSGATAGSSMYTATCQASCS

activation, inactive:
COC(=O)[C@@H]1CC2=CC(=O)CC[C@]2(C)[C@@]23O[C@@H]2C[C@@]2(C)[C@@H](CC[C@@]24CCC(=O)O4)[C@H]13 6.89%
OCC(CO)NC1C[C@](O)(CO)[C@@H](O)[C@H](O)[C@H]1O (stereo partly specified) -3.76%
Cc1ccccc1NC(=O)Cn1c(=O)n(Cc2ccco2)c(=O)c2ccc(C(=O)NC3CCCC3)cc21 2%
CC(=O)O[C@]1(C(C)=O)CC[C@@H]2[C@@H]3C=C(C)C4=CC(=O)CC[C@@]4(C)[C@H]3CC[C@]21C -3.27% [at 19.8 µM]
C[C@]12CC[C@@H]3c4ccc(O)cc4C[C@@H](CCCCCCCCCS(=O)CCCC(F)(F)C(F)(F)F)C3[C@@H]1CC[C@@H]2O (stereo partly specified) 14.3%
Cc1nn(-c2ccc(F)cc2)c(-n2cccc2)c1C(=O)N1CCN(c2ccccc2)CC1 4.43%
O=C(CCCCn1c(=O)c2ccccc2n(CC(=O)Nc2cccc(C(F)(F)F)c2)c1=O)NCc1ccc2c(c1)OCO2 1.22%
COc1cccc(NC(=O)CSc2cc(=O)n(C)c3ccc(Cl)cc23)c1 5.73%
CCc1ccccc1NS(=O)(=O)c1ccc2nc(-c3ccccc3)[nH]c2c1 -6.53%
Cc1ccc(C)c(N2CCN(C(=O)CCc3c(C)nc4c(c3C)c(=O)n(C)c(=O)n4C)CC2)c1 -1.73%
O=C(Nc1cccc(C(F)(F)F)c1)c1cc(Br)cc(Br)c1O -2.09%
CCOC(=O)c1ccc(N2C(=O)c3n[nH]c(C)c3C2c2ccc(O)c(OC)c2)cc1 (stereo unspecified) 9.13%
CCc1ccc(NC(=O)CN2CCSc3ccc(S(=O)(=O)N4CCCC4)cc32)cc1 7.06%
C=C1C(=CC=C2CCC[C@]3(C)[C@@H]([C@H](C)C=C[C@H](C)C(C)C)CC[C@@H]23)C[C@@H](O)C[C@@H]1O -4.1%
CCOc1ccc(NC(=O)Cn2cc(C(=O)c3ccc(C)cc3)c(=O)c3cc4c(cc32)OCCO4)cc1 0.588%
CCOC(=O)c1oc2ccc(S(=O)(=O)n3nc(-c4ccccc4OC)cc3N)cc2c1C 0.713%
COc1ccc(S(=O)(=O)n2nc(C)c(S(=O)(=O)N3CCCCCC3)c2C)cc1 -1.8%
CCN(C(=O)c1sc2cc(OC)ccc2c1Cl)c1ccccc1 8.92%
CN(C)c1ccc(NC(=O)CSc2nc(-c3ccco3)cc(C(F)(F)F)n2)cc1 0.431%
CCCCC(=O)OCC(=O)[C@H]1[C@H](C)C[C@@H]2[C@@H]3C[C@@H](F)C4=CC(=O)C=C[C@]4(C)[C@@]3(F)[C@@H](O)C[C@@]21C -0.472%
COc1ccc(NC(=O)Cn2c(=O)cc(C)c3c(C)nn(-c4cccc(Cl)c4C)c32)cc1OC 0.446%
CCCCCCCCCc1ccc(OCCOCCOCCOCCOCCOCCOCCOCCOCCO)cc1 5.73%
COc1cc(CNCCSc2nnnn2C)ccc1OCc1c(F)cccc1Cl 2.51%
Cc1cccc(N2CCN(C(=O)c3cc4c(=O)oc5ccccc5c4s3)CC2C)c1 (stereo unspecified) -0.212%
CC(C)(O/N=C(\C(=O)N[C@@H]1C(=O)N2C(C(=O)[O-])=C(C[n+]3ccccc3)CS[C@@H]12)c1csc(N)n1)C(=O)O -3.84% [at 19.8 µM]
COc1ccccc1NC(=O)C1=C(C)Nc2ncnn2C1c1sccc1C (stereo unspecified) 9.66%
CCC(CCC(C)C1CCC2C3CC=C4CC(O)CC[C@@]4(C)C3CC[C@@]12C)C(C)C (stereo partly specified) 11.2%
Cc1sc2ncn(CC(=O)N3CCN(c4ccc(F)cc4)CC3)c(=O)c2c1S(=O)(=O)N1CCN(c2ncccn2)CC1 -4.64%
Cc1cccc(NC(=O)Cn2c(C(F)(F)F)nc3ccccc32)c1C -0.396%
COc1cc(OC)cc(C(=O)Nc2ccc3nc(Nc4cccc(C(F)(F)F)c4)cc(C)c3c2)c1 -14.1%
CC(=O)Oc1ccccc1C(=O)Nc1ncc([N+](=O)[O-])s1 -1.78%
COc1ccccc1CNC(=O)CCn1c(=O)c2ccccc2n(CC(=O)Nc2ccc(Br)cc2F)c1=O -2.58%
Cc1ccc(N2CCN(C(=O)CCc3c(C)nc4c(c3C)c(=O)n(C)c(=O)n4C)CC2)c(C)c1 -1.8%
C/C=C1\C2C=C(C)CC1(N)c1ccc(=O)[nH]c1C2 (stereo unspecified) -2.31%
CC(=O)NC(=O)c1ccccc1O -4.09%
CCCOc1ccc(-c2cccc(NS(=O)(=O)c3ccccc3)c2)nn1 -0.146%
Cc1ccc(S(=O)(=O)NC(=O)NN2C[C@H]3CCC[C@@H]3C2)cc1 -4.28% [at 19.8 µM]
COc1ccc(-c2c(C)nn3c(N4CCC(C(=O)NCCC(C)C)CC4)cc(C)nc23)cc1OC 0.364%
CN(C)CCCSc1ccccc1NC(=O)/C=C/c1ccccc1 6.6%
CCOC(=O)c1c(NC(=O)c2ccc(S(=O)(=O)N3CCCC(C)C3)cc2)sc2c1CCN(C(C)C)C2 (stereo unspecified) 8.14%
C[N+](C)(CCOc1ccccc1)Cc1cccs1 (tested in a mixture with another compound) 1.72%
CCOc1ccccc1NC(=O)C1=C(C)Nc2ncnn2C1c1ccc(NC(C)=O)cc1 (stereo unspecified) -6.86%
COc1cccc(CNCCSc2nnnn2C)c1OCc1ccccc1Cl 2.98%
CCc1ccc(C(=O)CC2(O)C(=O)N(CCc3ccccc3)c3ccc(Br)cc32)cc1 (stereo unspecified) -2.5%
COc1ccccc1CNC(=O)CCn1c(=O)c2ccccc2n(CC(=O)Nc2cccc(Cl)c2)c1=O -0.689%
COc1ccc(CCNc2nc(-c3ccc(F)cc3)cc(C(F)(F)F)n2)cc1OC -0.152%
CCc1ccc(Sc2cc(C(=O)NCCCOC(C)C)c3ccccc3n2)cc1 -7.03%
O=C(CSc1ncc(CO)n1Cc1ccc(Cl)cc1)NCc1ccc(F)cc1 8.49%
COCCNC(=O)c1ccc2c(c1)N=C(C)c1cc(C)ccc1S2 -0.88%
Oc1ccc(Cl)c2c1CCC2 4.26%
COc1ccccc1-c1cc2nc(C)c(CCC(=O)O)c(C)n2n1 -1.35%
O=C(CCS(=O)(=O)c1ccc2c(c1)NC(=O)CO2)Nc1cccc(C(F)(F)F)c1 -0.552%
CCCC[C@H]1C(=O)N(c2ccccc2)N(c2ccc(O)cc2)C1=O 1.82% [at 19.8 µM]
COc1ccc(-n2c(C)nc3c(cnn3-c3ccc(F)cc3)c2=O)cc1 -0.59%
COc1ccc2cc(-c3nc(Cl)c4c5c(sc4n3)CC(C)CC5)c(=O)oc2c1 (stereo unspecified) 1.37%
O=C(OCc1ccccc1)c1ccc(O)cc1 0.159%
Cc1ccccc1C(=O)Nc1cc(C)c(O)c(-c2nc3ccccc3o2)c1 -0.525%
O=C1c2c(O)cccc2[C@@H]([C@@H]2O[C@H](CO)[C@@H](O)[C@H](O)[C@H]2O)c2cc(CO)cc(O)c21 0.834%
CCOCCCNC(=O)c1cn(CC)c2ccc(S(=O)(=O)N3CCc4ccccc4C3)cc2c1=O 1.02%
CC(=O)N1CCc2cc(Br)cc(S(=O)(=O)CCC(=O)NCCc3ccc(Cl)cc3)c21 0.617%
COc1ccc(Nc2ncc(C(=O)Nc3cc(C)ccc3OC)c3ccccc23)cc1 0.74%
COc1cc2nc(SCC(=O)Nc3ccccc3F)n3nc(-c4ccccc4)nc3c2cc1OC -0.682%
CCN(CC)c1ccc(C2C(C(N)=O)=C(C)Nc3nc(SCc4ccccc4)nn32)cc1 (stereo unspecified) 2.01%
CCCCCn1c(=O)[nH]c2cc(C(=O)Nc3ccc(F)cc3)ccc2c1=O 0.528%
CC[C@]1(C)CC(=O)NC1=O -4.13%
COc1cc(OC)c(NC(=O)c2c3c(nn2C)-c2ccccc2SC3)cc1Cl 0.142%
COc1ccc(-c2cc(C(F)(F)F)nc(SCC(=O)N(C)Cc3ccccc3)n2)cc1OC 4%
CC1(C)O[C@@H]2C[C@@H]3[C@H]4C[C@@H](F)C5=CC(=O)C=C[C@]5(C)[C@@]4(F)[C@@H](O)C[C@]3(C)[C@]2(C(=O)CO)O1 -0.578%
Cc1ccc(C)c(N2C(=O)N(Cc3c(F)cccc3Cl)c3ccccc3S2(=O)=O)c1 0.891%
COc1cccc(CNC(=O)C(NS(=O)(=O)c2ccc3nc(C)sc3c2)C(C)C)c1 (stereo unspecified) -4.28%
Cc1cc2c(cc1S(=O)(=O)CCC(=O)Nc1ccc(OC(F)(F)F)cc1)OCC(=O)N2 18.1%
NC(=O)C(=O)N/N=C/c1ccc([N+](=O)[O-])o1 -3.04%
Cc1ccc(-c2ncc(Cl)cc2-c2ccc(S(C)(=O)=O)cc2)cn1 0.0129%
Cc1nnc(C(=O)NC(C)(C)c2nc(C(=O)NCc3ccc(F)cc3)c(O)c(=O)n2C)o1 12.6%
CC[C@]1([C@H]2O[C@@H]([C@@H]3O[C@](O)(CO)[C@@H](C)C[C@H]3C)C[C@H]2C)CC[C@@H]([C@]2(C)CC[C@@]3(C[C@@H](O)[C@@H](C)[C@@H]([C@H](C)[C@H](OC)[C@H](C)C(=O)O)O3)O2)O1 -2.14%
COc1ccc(NC(=O)C2CCCN(S(=O)(=O)c3c(C)[nH]c(=O)[nH]c3=O)C2)c(OC)c1 (stereo unspecified) -0.467%
Cc1cccc(C)c1NC(=O)NC1=CCCN1C 4.03%
CCCN(C(=O)Cn1cc(S(=O)(=O)N2CCN(c3ccccc3F)CC2)c2ccccc2c1=O)c1cccc(C)c1 -0.739%
C[C@@H]1C[C@H]2[C@@H]3C[C@H](F)C4=CC(=O)C=C[C@@]4(C)[C@]3(F)[C@H](O)C[C@]2(C)[C@@]1(O)C(=O)CO -0.723% [at 19.8 µM]
CCCC(=O)O[C@]1(C(=O)COC(=O)CC)CC[C@@H]2[C@@H]3CCC4=CC(=O)CC[C@]4(C)[C@H]3[C@@H](O)C[C@@]21C -1.61%
CC(=O)CC(c1ccccc1)C1C(=O)Oc2ccccc2C1=O (stereo unspecified) -4.85%
COc1cc2c(cc1OC)[C@@H](Cc1cc(OC)c(OC)c(OC)c1)[N+](C)(CCCOC(=O)CC/C=C/CCC(=O)OCCC[N+]1(C)CCc3cc(OC)c(OC)cc3[C@H]1Cc1cc(OC)c(OC)c(OC)c1)CC2 (stereo partly specified) -0.798%
Cc1cc(OCC(=O)NCC2(N(C)C)CCCCC2)cc(C)c1Cl -2.17%
CC(=O)c1ccc(NC(=O)C2CCN(S(=O)(=O)c3c(C)noc3/C=C/c3ccc(C)cc3)CC2)cc1 -2.34%
COc1ccc(NC(=O)c2cnc(Nc3ccc(C)c(Cl)c3)c3ccccc23)cc1OC -1.26%
O=C(NCc1ccccc1)C1CCN(S(=O)(=O)c2ccc3[nH]c(=O)ccc3c2)CC1 1.16%
